# RGS8-Gao: human RGS8-Galphao interaction regulation; multiplexed bead flow cytometry, RGS8-Galphao binding; actives lie on both sides; response (percent of control binding), % at 10 µM; hit rate 0.34% among 220,000; in the data active means response below about 60% or above about 140%; inactive means in between;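 further: Galphao activated as the GDP aluminium fluoride complex binding bead-coupled RGS8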
# Target sequence (P09471 whole entry, looked up): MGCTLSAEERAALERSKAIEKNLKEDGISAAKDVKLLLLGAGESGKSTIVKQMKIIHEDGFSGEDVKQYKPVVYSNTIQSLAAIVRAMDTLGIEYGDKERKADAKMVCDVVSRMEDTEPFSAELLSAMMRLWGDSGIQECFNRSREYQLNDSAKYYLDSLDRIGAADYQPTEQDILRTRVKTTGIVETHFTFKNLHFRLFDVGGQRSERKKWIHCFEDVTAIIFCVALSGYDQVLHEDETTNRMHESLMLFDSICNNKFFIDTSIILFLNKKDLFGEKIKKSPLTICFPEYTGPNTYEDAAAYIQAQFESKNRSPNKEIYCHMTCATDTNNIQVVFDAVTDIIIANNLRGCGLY
# RGS4-Gao reg: modulates binding of RGS4 to human Galphao; P09471; Multiplexed bead flow cytometry; actives lie on both sides; binding response (% of control), % at 10 µM; hit rate 0.33% among 220,000; AID 1415; in the data active means binding response below about 49% or above about 150%; inactive means in between;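 further: fluorescent Galphao activated with aluminum fluoride binding bead-coupled RGS4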
# RGS16-Gao: regulators of human RGS16-Galphao interaction; bead-based flow cytometry RGS16-Galphao binding, fluorescence; actives lie on both sides; AID 1441; binding response (% of control), % at 10 µM; hit rate 0.38% among 220,000; O15492+P09471; call rule not given here;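 further: Galphao activated by GDP with aluminum fluoride before binding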
# Avidin fluor: compound fluoresces at 488/530 nm on avidin beads; compound fluorescence 488/530 nm, flow cytometry; hits give high values; fluorescence (KMESF) at 10 µM; hit rate 0.38% among 220,000; in the data active means fluorescence above about 47
# RGS7-Gao reg: human RGS7-Galphao interaction regulation; AID 1439; hit rate 0.35% among 220,000; Multiplexed bead flow cytometry, RGS7-Galphao binding; actives lie on both sides; binding response (% of control), % at 10 µM; P09471; in the data active means binding response below about 49% or above about 150%; inconclusive means no clear call, values can overlap the other calls; inactive means in between;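 further: fluorescent Galphao held in activated GDP-AlF4 state binding bead-coupled RGS7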
# GSH bead fluor: GSH bead compound fluorescence profile. GSH beads flow cytometry, compound fluorescence 488/530 nm; hits give high values. fluorescence (KMESF) at 10 µM. hit rate 0.25% among 190,000; in the data active means fluorescence above about 89;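 further: glutathione beads carrying GST-tagged Bcl family fusion proteins plus one bare bead set; values are compound well signal with DMSO vehicle wells as background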
# Active calls of the source: *; u = inconclusive; x = no result shown; ! = repeats disagree. Most compounds without a hit are left out; they make up all but 1.2% or so of the library.
SMILES,RGS8-Gao,RGS4-Gao reg,RGS16-Gao,Avidin fluor,RGS7-Gao reg,GSH bead fluor
CCOC(=O)c1ccc(NC(=O)N2CCN(c3cccc(OC)c3)CC2)cc1,100,105,103,9,u,17
CCN(CC)CCNC(=O)c1ccccc1C(=O)c1ncc[nH]1,106,113,112,107*,139,19
Cc1ccc(C2=N/C(=C/N3CCOCC3)C(=O)O2)cc1,86,92,53,9,93,30
CCCC(=O)Nc1ccc2oc(-c3ccc(OC)c(Br)c3)nc2c1,99,103,101,54*,109,24
CCc1ccccc1N1CC23C=CC(O2)C(C(=O)OCC(C)C)C3C1=O (stereo unspecified),85,94,60,56*,134,20
O=C(CSc1nnc(-c2c[nH]c3ccccc23)o1)N1CCCCC1,102,101,97,57*,115,24
CCc1nc(C)ccc1OC(=O)C12CC3CC(CC(C3)C1)C2,99,101,101,21,100,11
CCN1CCC2(CC1)Oc1c(OC)cccc1C1CC(c3cccnc3)=NN12 (stereo unspecified),104,105,104,4,u,x
CC(CN1CCN(C)CC1)OC(=O)c1cccc(Cl)c1 (stereo unspecified),89,86,87,7,u,x
Cc1ccc(NCc2nnc(SCC(=O)O)n2Cc2ccccc2)cc1Cl,99,102,102,10,104,11
CSc1nc2ccc(S(=O)(=O)N3CCCCC3)cc2s1,103,106,107,50*,107,24
Cc1ccc(C)c(-c2nc3cc(N)ccc3o2)c1,97,101,90,61*,106,14
COCc1cc(CN2CCCC2)c(O)c2ncccc12,101,104,101,66*,114,14
CCN(CC)C(=O)[C@]1(c2ccccc2)C[C@@H]1CN,98,104,103,6,105,64
Cc1ccccc1N/C(SCc1ccc(Cl)cc1)=C(/C#N)C(=O)NCc1ccco1,100,107,104,115*,140,24
CSCCC(NS(=O)(=O)c1ccc(F)cc1)C(=O)NCc1ccc(S(N)(=O)=O)cc1 (stereo unspecified),100,100,104,x,u,x
Cc1sc2nc3c4ccccc4c(NCc4ccco4)nn3c(=O)c2c1C,99,103,104,65*,119,8
Cc1nn(-c2ccccc2)c(C)c1NC(=O)Cc1cccs1,68,56,58,6,55,17
Cn1nc(Cc2n[nH]c(=S)n2C)c2ccccc2c1=O,99,101,99,6,u,x
CC(C)Cn1cnc2c(c(-c3ccccc3)c(-c3ccccc3)n2Cc2ccco2)c1=N,102,106,106,8,102,251*
CCOC(=O)c1sc(NC(=S)NC(=O)C2CCCC2)cc1C,103,106,104,49*,139,12
CC(=O)/C(CN1CCCCC1)=N\O,101,110,103,85*,136,13
CCN(CC)S(=O)(=O)C1CCS(=O)(=O)C1 (stereo unspecified),91,82,55,4,85,242*
CC(C)(C)C(=O)N1CCC(O)(CS(=O)(=O)Cc2ccccc2)CC1,110,107,113,23,105,25
CC(=O)N(C)c1ccc(NC(=S)NCC(C)C)cc1,100,99,98,3,97,9
O=C(CSC1=NCCS1)N1CCN(c2ccccc2)CC1,90,90,78,4,94,25
O=C(NCc1ccccn1)NC1CCCCC1,101,102,95,3,99,8
COc1cccc(CSc2nnc(C(F)(F)F)n2Cc2ccc(F)cc2)c1,12*,20*,0.4*,-2,12*,27
CCc1sc(NC(=O)C(C)C)nc1-c1ccccc1,100,97,100,10,u,18
